# According to PubChem BioAssay (NCATS):
# Values without a mark were called inactive. Results filed as inconclusive are left out. Calls of active or inactive are those of the source. Unless noted, calls come from the whole dose curve; as a rule, active = well fitted curve in the direction sought with a large enough effect; inconclusive = small, poorly fitted or top-dose-only effect, or another doubt; inactive = no such curve, though single readings can be large; an effect the other way counts as inactive or inconclusive.
# How the values were obtained:
# [1] = biological target: Lysosomal acid glucosylceramidase (Homo sapiens) (UniProt P04062); assay: Glucocerebrosidase-p2 (AID 348; in the data active = potency below about 10 µM; note: potency is the fitted concentration of half-maximal effect); details: purified GBA, blue fluorogenic substrate, 40 min
# Lysosomal acid glucosylceramidase (Homo sapiens), sequence (P04062 whole entry, looked up): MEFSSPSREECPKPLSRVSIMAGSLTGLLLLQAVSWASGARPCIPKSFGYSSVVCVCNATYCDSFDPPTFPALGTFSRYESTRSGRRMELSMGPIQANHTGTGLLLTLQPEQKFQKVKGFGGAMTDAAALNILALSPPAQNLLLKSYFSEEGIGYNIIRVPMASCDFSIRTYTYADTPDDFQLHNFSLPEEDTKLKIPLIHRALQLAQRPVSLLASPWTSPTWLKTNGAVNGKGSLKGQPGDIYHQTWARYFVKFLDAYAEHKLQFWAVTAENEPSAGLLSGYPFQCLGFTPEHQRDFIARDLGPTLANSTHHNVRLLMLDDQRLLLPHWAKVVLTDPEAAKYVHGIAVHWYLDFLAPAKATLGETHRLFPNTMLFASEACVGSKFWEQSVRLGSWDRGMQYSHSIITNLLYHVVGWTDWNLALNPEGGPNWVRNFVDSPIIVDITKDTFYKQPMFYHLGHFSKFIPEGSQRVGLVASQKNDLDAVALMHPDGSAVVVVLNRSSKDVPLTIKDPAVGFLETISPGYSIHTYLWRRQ
# In short: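 Normal human glucocerebrosidase (0.2 nM) with blue fluorogenic substrate (80 uM final) in citrate/phosphate pH 5.9 with 10mM sodium taurocholate, 0.01% tween-20; 40 min RT, NaOH/glycine stop; fluorescence Ex 365/Em 440; AC50 from a titration from 0.6 nM upwards.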
# [2] = AP1 Signaling Pathway (AID 357; active = well fitted curve in either direction with a large enough effect, not every such curve was filed as active; note: % is set by controls: 0 for no effect and ±100 for the full control effect); details: ME-180 AP-1-bla reporter, EGF-induced, beta-lactamase ratio, 5 h; at 7.69 µM (top of the series) unless noted
# In short: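 AP-1-bla ME-180 cells with beta-lactamase reporter under AP-1 response element, stimulated with EC50 EGF; compounds titrated, 5 hours at 37 degrees Celsius. CCF4 read at 460/530 nm ratio; positive and negative modulators judged by AC50.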
# [3] = biological target: Cytochrome P450 1A2 (Homo sapiens) (UniProt P05177); assay: p450-cyp1a2 (AID 410; calls by dose curve; note: potency is the fitted concentration of half-maximal effect;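 for activity change, negative = inhibition: -100% = full effect of reference inhibitor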); details: recombinant CYP1A2, luciferin-ME demethylation, luminescence; series mostly up to 57 µM
# Cytochrome P450 1A2 (Homo sapiens), sequence (P05177 whole entry, looked up): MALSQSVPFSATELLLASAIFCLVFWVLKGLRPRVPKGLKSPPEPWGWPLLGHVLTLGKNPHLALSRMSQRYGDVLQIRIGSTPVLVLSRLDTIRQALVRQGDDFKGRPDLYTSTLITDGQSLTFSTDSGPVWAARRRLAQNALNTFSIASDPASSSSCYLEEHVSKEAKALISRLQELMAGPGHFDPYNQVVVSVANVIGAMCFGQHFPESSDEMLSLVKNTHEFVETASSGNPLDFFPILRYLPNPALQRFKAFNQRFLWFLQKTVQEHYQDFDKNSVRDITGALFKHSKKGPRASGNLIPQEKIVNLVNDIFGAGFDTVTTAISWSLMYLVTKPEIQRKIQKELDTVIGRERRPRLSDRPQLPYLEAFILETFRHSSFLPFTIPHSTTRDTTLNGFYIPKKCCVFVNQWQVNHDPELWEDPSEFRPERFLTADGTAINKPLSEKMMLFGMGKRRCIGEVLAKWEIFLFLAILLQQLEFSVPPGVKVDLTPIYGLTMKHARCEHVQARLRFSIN
# In short: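 O-Demethylation of luciferin 6' methyl ether by human CYP1A2 is monitored as luciferase luminescence. Substrate sits at Km (100uM); enzyme is 20nM. Values are scaled to 57 uM furafylline as maximal inhibition.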
# [4] = Stat Signaling Pathway (AID 446; active = well fitted curve in either direction with a large enough effect, not every such curve was filed as active;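 note: ME-180 cervical cancer cells given 40 pM IL-6 alongside compound; SIE-controlled beta-lactamase reporter measured as 460/530 nm FRET emission ratio; % is set by controls: 0 for no effect and ±100 for the full control effect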); details: ME-180 SIE beta-lactamase reporter, IL-6 stimulated, 5 h; at 7.69 µM (top of the series) unless noted
# In short: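 Emission at 460 and 530 nm (excitation 405 nm) reports SIE-controlled beta-lactamase in ME-180 cells. Cells received compound with 40 pM IL-6 for 5 hrs at 37 C; data scaled between 300 pM IL-6 and 125 nM JAK-inhibitor controls.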
# [5] = biological target: Glucocorticoid receptor (Homo sapiens) (UniProt P04150); assay: GR-GFP Redistribution (AID 450;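 active = compounds whose dose series gives a full or clear partial fitted curve of increased nuclear translocation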; note: potency is the fitted concentration of half-maximal effect); details: U2OS GR-GFP nuclear translocation, laser cytometry, 2 h
# Glucocorticoid receptor (Homo sapiens), sequence (P04150 whole entry, looked up, the tested form may be a part): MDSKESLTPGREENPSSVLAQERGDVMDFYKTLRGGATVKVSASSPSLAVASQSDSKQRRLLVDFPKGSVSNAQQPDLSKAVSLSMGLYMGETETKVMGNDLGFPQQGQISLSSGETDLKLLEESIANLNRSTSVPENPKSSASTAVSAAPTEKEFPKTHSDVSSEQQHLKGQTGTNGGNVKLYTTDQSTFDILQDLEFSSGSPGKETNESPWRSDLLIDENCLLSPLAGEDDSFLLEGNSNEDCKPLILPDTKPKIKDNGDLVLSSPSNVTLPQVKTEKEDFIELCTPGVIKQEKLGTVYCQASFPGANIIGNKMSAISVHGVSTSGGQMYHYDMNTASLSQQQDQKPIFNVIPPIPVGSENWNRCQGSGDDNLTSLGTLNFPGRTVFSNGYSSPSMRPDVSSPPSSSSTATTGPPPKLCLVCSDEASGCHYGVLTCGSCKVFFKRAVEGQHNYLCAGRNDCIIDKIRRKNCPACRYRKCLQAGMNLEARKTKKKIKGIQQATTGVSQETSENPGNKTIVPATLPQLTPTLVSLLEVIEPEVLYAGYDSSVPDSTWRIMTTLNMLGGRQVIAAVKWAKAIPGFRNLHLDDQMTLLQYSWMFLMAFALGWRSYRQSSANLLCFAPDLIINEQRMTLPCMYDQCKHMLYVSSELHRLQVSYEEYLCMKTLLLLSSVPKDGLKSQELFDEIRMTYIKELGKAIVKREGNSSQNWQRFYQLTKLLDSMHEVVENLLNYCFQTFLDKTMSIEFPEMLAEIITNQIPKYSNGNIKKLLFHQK
# [6] = biological target: Glucocorticoid receptor (Homo sapiens) (UniProt P04150); assay: GR-EFC Redistribution (AID 451; calls by dose curve; note: potency is the fitted concentration of half-maximal effect); details: CHO-K1 GR-EFC translocation, beta-gal luminescence, 2 h
# In short: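 CHO-K1 cells stably expressing nuclear-localized β-gal enzyme acceptor and GR fused C-terminally to the enzyme donor fragment; ligand-driven nuclear translocation restores β-gal by complementation. Compounds titrated up to 46 uM final, 2 h at 37 °C; luminescence read.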
# [7] = biological target: Mitogen-activated protein kinase 10 (Mus musculus) (UniProt Q61831); assay: JNK3 AlphaScreen Assay (AID 530; active = well fitted curve in either direction with a large enough effect, not every such curve was filed as active;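 note: kinase came from lysate of stimulated human HepG2 cells; signal reports phosphorylation of biotinylated GST-cJun 1-79 at Ser73 with 10 µM ATP; % is set by controls: 0 for no effect and ±100 for the full control effect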); details: JNK3 lysate, c-Jun phosphorylation; series mostly up to 57.1 µM
# In short: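 Phosphorylation of biotinylated GST-cJun(1-79) at Ser73 is measured by AlphaScreen proximity luminescence. Enzyme is JNK3 in HepG2 lysates activated with interleukin-1beta and tumor necrosis factor alpha; ATP is 10 uM final.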
# [8] = biological target: 3',5'-cyclic-AMP phosphodiesterase 4B (Homo sapiens) (UniProt Q07343); assay: qHTS Assay for Inhibitors of PDE-IV (AID 607; active = well fitted activation curve with a large enough effect in the main read-out, with a control signal flat, not every such curve was filed as active; note: % of control where 0% means no effect); details: HEK293 ACTOne CNG channel cells, membrane potential fluorescence; series mostly up to 22.9 µM
# 3',5'-cyclic-AMP phosphodiesterase 4B (Homo sapiens), sequence (Q07343 whole entry, looked up): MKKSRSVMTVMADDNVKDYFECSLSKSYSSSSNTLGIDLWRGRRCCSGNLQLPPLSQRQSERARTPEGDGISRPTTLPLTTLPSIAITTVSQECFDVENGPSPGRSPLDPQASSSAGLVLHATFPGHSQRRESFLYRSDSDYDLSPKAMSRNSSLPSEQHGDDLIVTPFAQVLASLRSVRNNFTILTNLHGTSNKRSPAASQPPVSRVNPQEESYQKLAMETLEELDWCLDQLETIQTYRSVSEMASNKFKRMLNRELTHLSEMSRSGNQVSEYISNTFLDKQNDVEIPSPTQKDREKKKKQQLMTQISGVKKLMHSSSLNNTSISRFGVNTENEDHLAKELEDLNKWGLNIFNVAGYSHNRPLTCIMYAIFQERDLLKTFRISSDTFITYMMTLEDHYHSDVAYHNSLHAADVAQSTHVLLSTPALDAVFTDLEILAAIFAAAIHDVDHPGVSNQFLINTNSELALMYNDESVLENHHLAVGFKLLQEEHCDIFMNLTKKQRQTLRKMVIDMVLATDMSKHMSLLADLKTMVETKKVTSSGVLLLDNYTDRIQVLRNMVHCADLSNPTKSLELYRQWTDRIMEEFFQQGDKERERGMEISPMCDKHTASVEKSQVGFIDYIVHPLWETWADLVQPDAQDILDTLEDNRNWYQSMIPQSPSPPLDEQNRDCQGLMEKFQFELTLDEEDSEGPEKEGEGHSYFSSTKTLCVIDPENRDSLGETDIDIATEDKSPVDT
# In short: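 The readout is membrane depolarisation from a cAMP-sensing CNG channel, detected with a potential dye at ex 535/em 590. Cells were HEK293-derived (endogenous PDE-IV) at 1000 cells/well, titrated up to 22.9 uM final.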
# [9] = biological target: Dual specificity protein kinase CLK4 (Homo sapiens) (UniProt Q9HAZ1); assay: qHTS Assay for Inhibitors of CDC-like Kinase 4 (Kinase-Glo Assay) (AID 1770); details: recombinant Clk4, Kinase-Glo ATP depletion luminescence; series mostly up to 66.7 µM; note: nearly all actives have a fitted effect of over 65% in size; note: potency is the fitted concentration of half-maximal effect
# Dual specificity protein kinase CLK4 (Homo sapiens), sequence (Q9HAZ1 whole entry, looked up): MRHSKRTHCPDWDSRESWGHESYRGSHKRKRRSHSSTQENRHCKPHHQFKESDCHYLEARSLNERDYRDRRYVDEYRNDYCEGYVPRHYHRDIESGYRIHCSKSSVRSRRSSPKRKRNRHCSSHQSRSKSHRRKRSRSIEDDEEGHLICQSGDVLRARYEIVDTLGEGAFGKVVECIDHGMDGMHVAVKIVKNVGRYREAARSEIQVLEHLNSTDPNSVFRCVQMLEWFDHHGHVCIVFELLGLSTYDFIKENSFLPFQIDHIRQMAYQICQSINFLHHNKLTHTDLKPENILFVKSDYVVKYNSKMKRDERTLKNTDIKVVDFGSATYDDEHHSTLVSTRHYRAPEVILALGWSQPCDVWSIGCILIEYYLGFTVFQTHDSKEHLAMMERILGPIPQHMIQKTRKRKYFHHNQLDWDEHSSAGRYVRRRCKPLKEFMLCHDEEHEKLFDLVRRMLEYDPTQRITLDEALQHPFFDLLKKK
# In short: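 25 nM Clk4 with 100 uM RS repeat peptide and 1 uM ATP (final) in Tris pH7.5, 10 mM MgCl2, 4.5 h at room temperature. Remaining ATP measured by Kinase-Glo luciferase luminescence.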
# [10] = biological target: Dual specificity protein kinase CLK4 (Homo sapiens) (UniProt Q9HAZ1); assay: qHTS Assay for Inhibitors of CDC-like Kinase 4 (ADP-Glo Assay) (AID 1771); details: recombinant CLK4, ADP-Glo luminescence; series mostly up to 80 µM; note: nearly all actives have a fitted effect of over 70% in size; note: potency is the fitted concentration of half-maximal effect
# In short: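 Compounds are pin-transferred onto substrate mix (100 uM RS peptide, 1 uM ATP), then 25 nM Clk4 is added. After 1 hr at room temperature, ADP-Glo reagent runs 45 min, detection reagent 30 min, then luminescence is read.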
# [11] = biological target: Dual specificity protein kinase CLK4 (Homo sapiens) (UniProt Q9HAZ1); assay: qHTS Assay for Inhibitors of CDC-like Kinase 4 (ADP-FP Assay) (AID 1795); details: Transcreener ADP fluorescence polarization; series mostly up to 50 µM; note: nearly all actives have a fitted effect of over 60% in size; note: potency is the fitted concentration of half-maximal effect
# In short: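 Recombinant Clk4 (6.25 nM) phosphorylated 100 uM RS repeat peptide with 1 uM ATP in 25 mM Tris pH 7.5, 10 mM MgCl2, 0.5 mM EGTA, 2.5 mM DTT, 0.01% Triton X-100 for 1 h. ADP was detected by Transcreener ADP2 competitive fluorescence polarization after 30 min at room temperature.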
# [12] = biological target: Ubiquitin carboxyl-terminal hydrolase 1 (Homo sapiens) (UniProt O94782); assay: Inhibitors of USP1/UAF1: Pilot qHTS (AID 504865); details: purified USP1/UAF1, Ub-rhodamine cleavage fluorescence; series mostly up to 54.9 µM; note: nearly all actives have a fitted effect of over 35% in size; note: potency is the fitted concentration of half-maximal effect
# Ubiquitin carboxyl-terminal hydrolase 1 (Homo sapiens), sequence (O94782 whole entry, looked up): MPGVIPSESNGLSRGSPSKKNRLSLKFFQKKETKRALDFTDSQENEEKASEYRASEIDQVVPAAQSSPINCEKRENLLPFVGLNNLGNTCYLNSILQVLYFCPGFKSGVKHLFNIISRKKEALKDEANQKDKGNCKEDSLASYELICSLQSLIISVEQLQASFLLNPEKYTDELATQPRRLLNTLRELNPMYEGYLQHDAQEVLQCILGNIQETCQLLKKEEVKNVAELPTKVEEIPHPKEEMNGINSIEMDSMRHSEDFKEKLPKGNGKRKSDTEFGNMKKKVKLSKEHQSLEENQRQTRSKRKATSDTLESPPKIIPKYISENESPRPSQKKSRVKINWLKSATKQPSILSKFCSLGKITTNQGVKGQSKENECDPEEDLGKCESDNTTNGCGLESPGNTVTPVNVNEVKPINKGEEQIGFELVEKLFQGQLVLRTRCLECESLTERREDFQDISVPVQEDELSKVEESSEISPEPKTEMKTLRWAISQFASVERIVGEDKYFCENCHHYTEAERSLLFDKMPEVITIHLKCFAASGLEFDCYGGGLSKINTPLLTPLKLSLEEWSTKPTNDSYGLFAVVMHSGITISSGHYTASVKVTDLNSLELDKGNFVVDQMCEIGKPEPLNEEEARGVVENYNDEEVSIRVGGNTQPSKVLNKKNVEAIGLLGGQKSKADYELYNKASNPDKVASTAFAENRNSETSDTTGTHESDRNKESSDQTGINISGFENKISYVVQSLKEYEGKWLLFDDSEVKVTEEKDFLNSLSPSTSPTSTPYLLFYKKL
# In short: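 USP1/UAF1 complex at 1 nM preincubated 15 min at room temperature with compound, then Ub-Rho substrate added at 150 nM final. Fluorescence (480/540 nm) read kinetically in 50 mM HEPES pH 7.8, 0.5 mM EDTA, 1 mM TCEP, 0.1 mg/ml BSA, 0.01% Tween-20.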
# [13] = Primary qHTS for small molecule stabilizers of the endoplasmic reticulum resident proteome: Secreted ER Calcium Modulated Protein (SERCaMP) assay (AID 1508630); details: SH-SY5Y GLuc-SERCaMP (Gaussia luciferase released on ER calcium loss) secretion, thapsigargin, luminescence; series mostly up to 38.4 µM; note: % is set by controls: 0 for no effect and ±100 for the full control effect
# In short: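 The SH-SY5Y reporter protocol was run at 3 concentrations up to 38.3 uM (primary) or 11 concentrations (follow-up): 16 h compound, 100 nM thapsigargin for 4 h, then extracellular luciferase luminescence.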
# [14] = NFAT Signaling Pathway (AID 444; active = well fitted curve in either direction with a large enough effect, not every such curve was filed as active); details: Jurkat NFAT-bla M1, carbachol, beta-lactamase ratio, 5 h; at 7.69 µM (top of the series) unless noted
# In short: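 Jurkat cells carrying an NFAT-driven β-lactamase reporter and co-transfected muscarinic M1 receptor were treated with compound plus carbachol (1 uM final, an EC50 level) for 5 h at 37 °C. CCF4 loading followed for 1 h at RT; 460/530 nm ratio gave %activity.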
# [15] = qHTS Assay for Identification of Small Molecule Agonists for Hypoxia Response Element Signaling Pathway (AID 914; active = well fitted activation curve with a large enough effect in the signal ratio, with a control signal flat, not every such curve was filed as active; the % refers to the signal ratio; note: potency is the fitted concentration of half-maximal effect); details: ME-180 (cervical carcinoma) HRE-bla reporter, beta-lactamase ratio, CoCl2, 17 h; activation: hits give high values
# In short: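 Compounds in a titration series were added to ME-180 reporter cells alongside an EC50 level of CoCl2. After 17 hours, beta-lactamase activity was read as the 460nm/530nm emission ratio of CCF4, giving AC50 values.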
# [16] = biological target: Cytochrome P450 3A4 (Homo sapiens) (UniProt P08684); assay: qHTS Assay for Activators of Cytochrome P450 3A4 (AID 885); details: recombinant CYP3A4, Luciferin-PPXE luminescence, 60 min; series mostly up to 57.1 µM; note: nearly all actives have a fitted effect of over 65% in size
# Cytochrome P450 3A4 (Homo sapiens), sequence (P08684 whole entry, looked up): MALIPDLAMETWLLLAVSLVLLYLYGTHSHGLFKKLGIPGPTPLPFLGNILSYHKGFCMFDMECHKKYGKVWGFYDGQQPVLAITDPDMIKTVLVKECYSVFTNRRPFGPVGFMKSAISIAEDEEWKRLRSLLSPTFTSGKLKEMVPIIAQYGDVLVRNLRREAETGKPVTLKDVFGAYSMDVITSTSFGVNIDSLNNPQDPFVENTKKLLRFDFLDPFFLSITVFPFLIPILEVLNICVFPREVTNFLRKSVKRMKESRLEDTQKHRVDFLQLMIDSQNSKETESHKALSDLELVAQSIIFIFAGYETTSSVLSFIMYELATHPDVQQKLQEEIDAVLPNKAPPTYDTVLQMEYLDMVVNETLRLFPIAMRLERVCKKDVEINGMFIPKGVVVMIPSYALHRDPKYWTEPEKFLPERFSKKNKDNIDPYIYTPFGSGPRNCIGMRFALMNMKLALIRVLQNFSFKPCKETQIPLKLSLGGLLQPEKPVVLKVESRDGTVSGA
# In short: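 Activators are scored by enhanced luminescence from CYP3A4 conversion of luciferin-PPXE (25uM, equal to KM) to luciferin, after 60 min at RT with an NADPH-regenerating system.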
# [17] = biological target: Cytochrome P450 2C19 (Homo sapiens) (UniProt P33261); assay: qHTS Assay for Inhibitors and Substrates of Cytochrome P450 2C19 (AID 899); details: recombinant CYP2C19, luciferin-H EGE luminescence; series mostly up to 57.1 µM; note: potency is the fitted concentration of half-maximal effect; nearly all actives have a fitted effect of over 60% in size
# Cytochrome P450 2C19 (Homo sapiens), sequence (P33261 whole entry, looked up): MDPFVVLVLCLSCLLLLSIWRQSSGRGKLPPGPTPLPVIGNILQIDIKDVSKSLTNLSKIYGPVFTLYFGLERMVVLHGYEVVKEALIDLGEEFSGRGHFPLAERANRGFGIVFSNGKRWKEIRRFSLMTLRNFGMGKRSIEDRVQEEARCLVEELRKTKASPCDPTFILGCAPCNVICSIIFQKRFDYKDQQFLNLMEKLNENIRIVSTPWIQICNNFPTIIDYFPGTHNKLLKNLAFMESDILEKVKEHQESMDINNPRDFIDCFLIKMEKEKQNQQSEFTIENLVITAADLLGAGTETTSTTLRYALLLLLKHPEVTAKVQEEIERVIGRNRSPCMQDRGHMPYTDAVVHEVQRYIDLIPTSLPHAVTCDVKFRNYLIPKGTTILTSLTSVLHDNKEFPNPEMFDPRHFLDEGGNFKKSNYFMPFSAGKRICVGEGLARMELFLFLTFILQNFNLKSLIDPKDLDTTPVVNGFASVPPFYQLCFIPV
# In short: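 NADPH-dependent conversion of Luciferin-H EGE (10uM, at KM) by 5nM enzyme in 50mM KPO4, 60 min at 37C following 10 min compound preincubation. Stopped with luciferin detection buffer; luminescence read after 20 min.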
# [18] = biological target: Cytochrome P450 3A4 (Homo sapiens) (UniProt P08684); assay: qHTS Assay for Inhibitors and Substrates of Cytochrome P450 3A4 (AID 884); details: recombinant CYP3A4, Luciferin-PPXE luminescence; series mostly up to 57.1 µM; note: potency is the fitted concentration of half-maximal effect; nearly all actives have a fitted effect of over 50% in size
# In short: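 Luminescent readout of luciferin produced by CYP3A4 (20 nM) dealkylation of Luciferin-PPXE, 25 uM (its KM). NADPH-driven reaction ran 60 min at RT after 10 min compound preincubation; data scaled to 57 uM ketoconazole as 100% inhibition.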
# [19] = biological target: Cytochrome P450 2D6 (Homo sapiens) (UniProt P10635); assay: qHTS Assay for Inhibitors and Substrates of Cytochrome P450 2D6 (AID 891); details: recombinant CYP2D6, luciferin-ME EGE luminescence; series mostly up to 57.1 µM; note: potency is the fitted concentration of half-maximal effect; nearly all actives have a fitted effect of over 60% in size
# In short: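 Luminescent read-out of luciferin formed by 5 nM human CYP2D6 demethylating 30 uM Luciferin-ME EGE (Km level) over 60 min at room temperature after NADPH regeneration addition. Data normalized to full inhibition by 1.43 uM quinidine.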
SMILES,Potency [1],"activity change, negative = inhibition [2]",Potency [3],"activity, negative = inhibition [4] [%]",Potency [5] [µM],Potency [6] [µM],Potency [7],Potency [8],Potency [9],Potency [10],Potency [11],Potency [12],outcome [13],"activity change, negative = inhibition [14]",Potency [15],Potency [16],Potency [17],Potency [18],Potency [19]
COc1cccc(Nc2ncc3nc(-c4cccs4)c(=O)n(Cc4cccs4)c3n2)c1,> 11.4 µM,-19.6%,2 µM (active),-4.04,> 9.22,> 46,inactive,inactive,inactive,inactive,inactive,20 µM (active),inactive,–,–,–,–,–,–
O=c1c(-c2ccc(F)cc2)nc2cnc(N3CCOCC3)nc2n1CCc1ccccc1,> 11.4 µM,79.3% [activator] (active),25.1 µM (active),–,> 9.22,> 46,–,inactive,inactive,inactive,inactive,inactive,inactive,103% [activator] (active),0.501 µM (active),–,–,–,–
CCNc1ncc2nc(-c3cccs3)c(=O)n(Cc3ccc(F)cc3)c2n1,> 11.4 µM,24.9%,10 µM (active),–,> 9.22,> 46,–,inactive,inactive,inactive,inactive,20 µM (active),inactive,-12.4%,–,inactive,–,–,–
COc1ncc2nc(-c3ccc(F)cc3)c(=O)n(Cc3cccs3)c2n1,> 11.4 µM,-5.24%,–,-28.5,> 9.22,> 46,inactive,inactive,inactive,inactive,inactive,inactive,inactive,-1.45%,–,–,–,–,–
COc1cccc(-c2cc(NCc3ccccc3)ncn2)c1,> 11.4 µM,-18.4%,2 µM (active),–,> 46,> 46,inactive,–,15.8 µM (active),28.2 µM (active),12.6 µM (active),inactive,inactive,13.6%,–,inactive,7.94 µM (active),–,–
COCCn1c(=O)cnc2cnc(Oc3cccc(Cl)c3)nc21,> 11.4 µM,1.86%,3.16 µM (active),-13.2,> 9.22,> 46,inactive,inactive,inactive,inactive,inactive,inactive,inactive,–,–,inactive,–,–,–
COc1cccc(Cn2c(=O)c(-c3cn(C)c4ccccc34)nc3cnc(N4CCOCC4)nc32)c1,> 11.4 µM,5%,–,10.6,> 9.22,> 46,inactive,inactive,inactive,inactive,inactive,inactive,inactive,7.78%,–,–,–,–,–
N#CCCn1c(=O)c(-c2ccccc2)nc2cnc(Nc3ccccc3)nc21,> 11.4 µM,-19.8%,0.794 µM (active),-23.1,–,–,inactive,–,inactive,inactive,inactive,inactive,inactive,–,–,–,–,–,–
N#CCCn1c(=O)c(CCc2ccccc2)nc2cnc(Nc3ccccc3)nc21,> 11.4 µM,-27.7%,inactive,–,> 9.22,> 46,inactive,inactive,inactive,inactive,inactive,inactive,inactive,–,–,inactive,–,–,–
COc1cccc(-c2cncnc2Nc2ccccc2)c1,> 11.4 µM,-6.33%,–,-2.57,> 46,> 46,inactive,–,inactive,inactive,inactive,inactive,inactive,0.84%,–,–,–,–,–
CN(C)c1ccc(-c2nc(NCCc3cnc[nH]3)c3ccccc3n2)cc1,6.71 µM (active),0.922%,0.631 µM (active),15.6,> 46,> 46,inactive,inactive,28.2 µM (active),22.4 µM (active),inactive,inactive,inactive,–,–,inactive,1.58 µM (active),2.51 µM (active),7.94 µM (active)
Cn1cc(-c2nc3cnc(N4CCNCC4)nc3n(-c3ccccc3)c2=O)c2ccccc21,> 11.4 µM,22.4%,15.8 µM (active),–,> 9.22,> 46,–,inactive,inactive,inactive,inactive,inactive,inactive,24.6%,3.98 µM (active),–,–,–,–
Cc1noc(C)c1-c1ccc2ncnc(NCc3cccs3)c2c1,> 11.4 µM,20.1%,0.398 µM (active),–,> 46,> 46,inactive,–,0.501 µM (active),0.447 µM (active),0.158 µM (active),–,inactive,–,–,inactive,1.26 µM (active),–,–
